# Measurements: PubChem BioAssay (NCATS)
# Values joined by “and” are separate entries in the source; they are usually repeats but may differ in a detail not shown here. Equal values may be shown once. Records with an inconclusive call do not appear. Entries that show only a call come without a potency. A number with no mark means an inactive call. Active and inactive are the calls of the source. Unless noted, calls come from the whole dose curve; as a rule, active = well fitted curve in the direction sought with a large enough effect; inconclusive = small, poorly fitted or top-dose-only effect, or another doubt; inactive = no such curve, though single readings can be large; an effect the other way counts as inactive or inconclusive.
# Columns and labels:
# [1] = Counterscreen qHTS for small molecule stabilizers of the endoplasmic reticulum resident proteome: GLuc-NoTag assay (AID 1508627); note: potency is the fitted concentration of half-maximal effect
# Outline: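 Counterscreen line: SH-SY5Y-GLuc-NoTag. Seed, 5 h; compound, 19 h; thapsigargin 100 nM, 4 h; 37C/5% CO2. Readout: secreted GLuc luminescence, coelenterazine 0.07x final, no lysis.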
# [2] = Confirmatory qHTS for small molecule stabilizers of the endoplasmic reticulum resident proteome: Secreted ER Calcium Modulated Protein (SERCaMP) assay (AID 1508628); note: nearly all actives have a fitted effect of over 40% in size; note: potency is the fitted concentration of half-maximal effect
# Outline: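 Reporter secretion upon ER calcium depletion (100 nM thapsigargin, 4 h, 37C) is measured as medium luminescence with coelenterazine, after 16 h compound pretreatment of SH-SY5Y-GLuc-SERCaMP cells; primary at three concentrations up to 38.3 uM, follow-up at 11 (up to 76.6 uM).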
# [3] = Cell Viability qHTS for small molecule stabilizers of the endoplasmic reticulum resident proteome (AID 1508629); settings: cell viability counter-screen, 100 nM thapsigargin for final 4 h;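 note: compound exposure about 46 h in total before the viability read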; note: potency is the fitted concentration of half-maximal effect;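 for max response: human SH-SY5Y neuroblastoma cells carrying the GLuc-SERCaMP reporter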
# [4] = Primary qHTS for small molecule stabilizers of the endoplasmic reticulum resident proteome: Secreted ER Calcium Modulated Protein (SERCaMP) assay (AID 1508630); note: potency is the fitted concentration of half-maximal effect
# Outline: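 The SH-SY5Y reporter protocol was run at 3 concentrations up to 38.3 uM (primary) or 11 concentrations (follow-up): 16 h compound, 100 nM thapsigargin for 4 h, then extracellular luciferase luminescence.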
# Papain (Carica papaya) = Papain (Carica papaya) (UniProt P00784); experiment: Primary qHTS assay for inhibitors of the protease papain (AID 1645873);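 note: papain turnover of Z-FR-AMC read as the AMC fluorescence gain over 10 min; series mostly up to about 50 µM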
# [5] = biological target: Cytochrome P450 2D6 (Homo sapiens) (UniProt P10635); experiment: Cytochrome P450 family 2 subfamily D member 6 (CYP2D6) small molecule antagonists: luciferase biochemical (cell-free) qHTS assay (AID 1645840; active = well fitted curve in the direction sought with a large enough effect in the repeat runs; an effect the other way counts as inactive or inconclusive; note: nearly all actives have a fitted effect of over 55% in size; note: potency is the fitted concentration of half-maximal effect)
# Outline: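 P450-Glo CYP2D6 system: proluciferin substrate converted by enzyme to luciferin, read by luminescence proportional to activity. Enzyme-substrate mix with compound 10 min at room temperature, then NADPH regeneration 1 h before detection reagent.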
# [6] = biological target: Cytochrome P450 2C9 (Homo sapiens) (UniProt P11712); experiment: Cytochrome P450 family 2 subfamily C member 9 (CYP2C9) small molecule antagonists: luciferase biochemical (cell-free) qHTS assay (AID 1645842; active = well fitted curve in the direction sought with a large enough effect in the repeat runs; an effect the other way counts as inactive or inconclusive; note: nearly all actives have a fitted effect of over 55% in size; note: potency is the fitted concentration of half-maximal effect)
# Outline: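 P450-Glo CYP2C9 system: proluciferin substrate with enzyme in mix containing 0.4% BSA, 10 min at room temperature, then NADPH regeneration solution added and incubated 1 h at 37C. Detection reagent stopped reaction; luminescence read after 20 min as RLU.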
# [7] = A High-Content qHTS Against Drug Library for the Identification of Small Molecules that Inhibit DYT1 Early Onset Primary Dystonia-Associated Cell Pathology (AID 1645839; calls by dose curve; note: potency is the fitted concentration of half-maximal effect)
# Outline: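 Cells were seeded and left for 24 h, then dosed with compound alongside tetracycline induction of mutant EGFP-TorsinA. They were incubated for 48 h, fixed in 4% paraformaldehyde, permeabilized and imaged for mislocalization (%pathology) and cell count.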
# [8] = biological target: Cytochrome P450 3A4 (Homo sapiens) (UniProt P08684); experiment: Cytochrome P450 family 3 subfamily A member 4 (CYP3A4) small molecule antagonists: luciferase qHTS assay (AID 1645841; active = well fitted curve in the direction sought with a large enough effect in the repeat runs; an effect the other way counts as inactive or inconclusive; note: nearly all actives have a fitted effect of over 45% in size)
# Outline: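 P450-Glo CYP3A4 enzyme with proluciferin substrate preincubated 10 min with compound at room temperature, then NADPH regeneration 1 h. Luciferin detection reagent added for 20 min; luminescence recorded. Ketoconazole positive control.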
# Papain (Carica papaya), sequence (P00784 whole entry, looked up): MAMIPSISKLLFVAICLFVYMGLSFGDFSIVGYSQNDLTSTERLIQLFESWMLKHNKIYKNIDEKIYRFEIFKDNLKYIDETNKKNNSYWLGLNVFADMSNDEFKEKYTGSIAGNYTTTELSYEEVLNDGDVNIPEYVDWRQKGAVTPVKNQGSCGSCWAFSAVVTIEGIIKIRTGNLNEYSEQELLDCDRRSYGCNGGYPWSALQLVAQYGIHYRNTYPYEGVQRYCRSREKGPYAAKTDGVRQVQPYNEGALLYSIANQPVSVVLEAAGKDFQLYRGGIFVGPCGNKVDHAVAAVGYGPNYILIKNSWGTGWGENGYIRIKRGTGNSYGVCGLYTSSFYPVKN
# Cytochrome P450 2D6 (Homo sapiens), sequence (P10635 whole entry, looked up): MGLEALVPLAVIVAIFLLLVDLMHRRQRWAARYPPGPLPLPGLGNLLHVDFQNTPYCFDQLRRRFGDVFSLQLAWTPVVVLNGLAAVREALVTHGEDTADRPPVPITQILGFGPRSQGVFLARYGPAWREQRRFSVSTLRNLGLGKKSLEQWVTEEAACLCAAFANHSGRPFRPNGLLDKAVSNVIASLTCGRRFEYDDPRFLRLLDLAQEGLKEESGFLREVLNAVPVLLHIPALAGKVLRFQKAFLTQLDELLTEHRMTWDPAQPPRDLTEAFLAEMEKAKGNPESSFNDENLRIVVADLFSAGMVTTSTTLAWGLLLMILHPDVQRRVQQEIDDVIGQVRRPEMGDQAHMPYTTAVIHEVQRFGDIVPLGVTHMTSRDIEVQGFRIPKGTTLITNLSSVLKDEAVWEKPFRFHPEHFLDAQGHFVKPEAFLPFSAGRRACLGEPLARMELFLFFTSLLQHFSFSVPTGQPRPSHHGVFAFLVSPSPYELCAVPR
# Cytochrome P450 2C9 (Homo sapiens), sequence (P11712 whole entry, looked up): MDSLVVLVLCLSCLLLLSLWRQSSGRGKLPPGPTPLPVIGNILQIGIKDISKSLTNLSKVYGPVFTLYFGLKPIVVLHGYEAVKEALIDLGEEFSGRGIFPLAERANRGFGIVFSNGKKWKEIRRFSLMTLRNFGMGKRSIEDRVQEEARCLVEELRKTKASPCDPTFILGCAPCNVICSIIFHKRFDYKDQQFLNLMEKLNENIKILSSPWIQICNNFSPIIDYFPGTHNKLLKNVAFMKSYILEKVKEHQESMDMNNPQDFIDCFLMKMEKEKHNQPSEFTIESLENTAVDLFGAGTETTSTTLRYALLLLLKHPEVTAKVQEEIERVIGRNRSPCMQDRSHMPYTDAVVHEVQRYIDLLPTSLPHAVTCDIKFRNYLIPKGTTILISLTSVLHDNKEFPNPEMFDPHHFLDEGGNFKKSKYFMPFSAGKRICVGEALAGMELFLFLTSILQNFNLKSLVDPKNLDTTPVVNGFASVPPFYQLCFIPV
# Cytochrome P450 3A4 (Homo sapiens), sequence (P08684 whole entry, looked up): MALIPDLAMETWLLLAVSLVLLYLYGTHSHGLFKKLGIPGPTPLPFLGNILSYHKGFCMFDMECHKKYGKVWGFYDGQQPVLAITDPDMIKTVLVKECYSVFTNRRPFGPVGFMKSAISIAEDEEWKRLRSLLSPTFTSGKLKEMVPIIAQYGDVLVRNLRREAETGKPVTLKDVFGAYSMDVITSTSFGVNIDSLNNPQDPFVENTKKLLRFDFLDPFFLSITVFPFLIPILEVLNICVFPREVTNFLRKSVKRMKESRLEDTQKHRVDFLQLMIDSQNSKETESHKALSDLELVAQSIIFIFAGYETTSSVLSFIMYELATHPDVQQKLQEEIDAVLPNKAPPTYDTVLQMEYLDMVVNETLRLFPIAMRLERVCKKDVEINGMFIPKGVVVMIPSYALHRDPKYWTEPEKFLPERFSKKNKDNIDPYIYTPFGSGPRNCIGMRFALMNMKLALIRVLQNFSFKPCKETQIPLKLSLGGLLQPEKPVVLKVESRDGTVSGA
compound,measurement,setting,value
O=C1NC(c2cccc([N+](=O)[O-])c2)=CCN1c1ccccc1O,Potency,[1],inactive
same,Potency,[2],3.16 µM (active)
same,max response,[3],23.5% and 15.8%
same,Potency,[4],inactive
same,outcome,Papain (Carica papaya),inactive
CC(C)(c1ccc(O)cc1)c1ccc(O)cc1,Potency,[1],inactive
same,Potency,[2],89.1 µM (active) and 44.7 µM (active) and 50.1 µM (active)
same,Potency,[5],43.9 µM (active)
same,Potency,[6],27.2 µM (active)
Cc1onc(-c2ccccc2)c1C(=O)Cl,Potency,[1],inactive
same,Potency,[2],inactive
same,Potency,[7],inactive
same,Potency,[5],inactive
same,Potency,[6],inactive
CN1CCCN(C(c2ccccc2)c2ccc(Cl)cc2)CC1 (configuration not stated),Potency,[2],inactive
same,Potency,[3],25.1 µM (active)
same,Potency,[5],0.0776 µM (active)
same,Potency,[6],inactive
O=C1CC(c2ccc(Cl)cc2)CC(=O)N1,Potency,[1],inactive
same,Potency,[2],inactive
same,max response,[3],1.98%
same,Potency,[5],inactive
Cc1cc2nc3ccc(=[N+](C)C)cc-3sc2cc1N,Potency,[1],35.5 µM (active)
same,Potency,[3],7.94 µM (active)
same,Potency,[7],7.08 µM (active)
same,Potency,[5],0.431 µM (active)
same,Potency,[6],1.08 µM (active)
O=[N+]([O-])c1ccc(O)c2ncccc12,Potency,[3],7.94 µM (active)
same,Potency,[4],1 µM (active)
same,Potency,[5],inactive
same,Potency,[6],inactive
CCOC(=O)c1ccc(O)c(O)c1,Potency,[1],inactive
same,max response,[3],4.88%
same,Potency,[5],inactive
same,Potency,[6],inactive
CCOc1ncc(F)c(=O)[nH]1,Potency,[1],inactive
same,Potency,[2],inactive
same,Potency,[7],inactive
same,Potency,[5],inactive
same,Potency,[6],inactive
Cc1nc2n(c(=O)c1CCN1CCC(C(=O)c3ccc(F)cc3)CC1)CCS2,Potency,[1],inactive
same,Potency,[2],inactive
same,max response,[3],-14.5%
same,Potency,[7],inactive
same,Potency,[5],0.275 µM (active)
same,Potency,[6],inactive
CN1CCC(=C2c3ccccc3CCc3cccnc32)CC1,max response,[3],12.6%
same,Potency,[7],inactive
CCOC(=O)C(=O)CCc1ccccc1,Potency,[4],inactive
O=C(O)Cn1cnnn1,Potency,[1],inactive
same,Potency,[2],inactive
same,Potency,[5],inactive
same,Potency,[6],inactive
C=CCNc1nc(NCC=C)nc(N2CCN(C(c3ccc(F)cc3)c3ccc(F)cc3)CC2)n1,max response,[3],26.9%
same,Potency,[7],inactive
same,Potency,[5],inactive
same,Potency,[6],inactive
CCCC(=O)Nc1ccc(O)c(C(C)=O)c1,Potency,[2],inactive
same,max response,[3],11.5%
same,Potency,[7],inactive
same,Potency,[5],inactive
same,Potency,[6],inactive
CN1CCC(N(Cc2cccs2)c2ccccc2)CC1,Potency,[1],inactive
same,Potency,[2],31.6 µM (active)
same,Potency,[5],0.49 µM (active)
same,Potency,[6],inactive
Nc1cccc2c(N)cccc12,Potency,[2],inactive
same,Potency,[5],2.99 µM (active)
same,Potency,[6],18.9 µM (active)
CC[C@@]1(O)C(=O)OCc2c1cc1n(c2=O)Cc2c-1nc1ccccc1c2/C=N/OC(C)(C)C,Potency,[4],inactive
N[C@@H](Cc1cc(I)c(O)c(I)c1)C(=O)O,Potency,[1],inactive
same,Potency,[2],inactive
same,max response,[3],10.7%
same,Potency,[4],inactive
same,Potency,[6],15.5 µM (active)
CC(C(O)c1ccccc1)N(C)CCOC(c1ccccc1)c1ccccc1 (configuration not stated),Potency,[2],31.6 µM (active)
same,max response,[3],-4.6%
same,Potency,[5],0.0309 µM (active)
same,Potency,[6],13.8 µM (active)
Clc1ccc2c(c1)N=C(N1CCNCC1)c1ccccc1N2,Potency,[1],inactive
same,Potency,[2],14.1 µM (active) and 10 µM (active)
same,outcome,Papain (Carica papaya),inactive
C[C@H]1C[C@H](O)c2ccsc2S1(=O)=O,Potency,[1],inactive
same,Potency,[2],inactive
same,Potency,[7],inactive
same,Potency,[5],inactive
same,Potency,[6],inactive
COc1cccc2c1[C@@H]1CN(CCCCn3c(=O)[nH]c4c(sc5ncc(-c6ccccc6)nc54)c3=O)C[C@@H]1CO2,Potency,[2],inactive
same,outcome,Papain (Carica papaya),inactive
COC(=O)[C@H]1[C@H]2C[C@@H]3c4[nH]c5cc(OC)ccc5c4CCN3C[C@H]2C[C@@H](OC(=O)/C=C/c2ccc(O)c(OC)c2)[C@@H]1OC,Potency,[2],20 µM (active)
same,Potency,[5],inactive
C[C@H](N)C(=O)N[C@@H](C)C(=O)NC1[C@H]2CN(c3nc4c(cc3F)c(=O)c(C(=O)O)cn4-c3ccc(F)cc3F)C[C@@H]12 (some centres not stated),Potency,[1],inactive
same,max response,[3],-5.88%
same,Potency,[7],inactive
same,Potency,[5],inactive
same,Potency,[8],inactive
same,Potency,[6],inactive
CC(C)OC(=O)c1cc2c(OCC(O)CNC(C)(C)C)cccc2[nH]1 (configuration not stated),Potency,[1],inactive
same,max response,[3],-12.8%
same,Potency,[7],inactive
same,Potency,[6],inactive
O=C(NO)c1ccccc1,Potency,[1],inactive
same,Potency,[2],inactive
same,max response,[3],2.69%
same,Potency,[5],inactive
same,Potency,[6],inactive
CC(C)(C)c1ccc(O)c(O)c1,Potency,[1],inactive
Fc1ccc(C(c2ccc(F)cc2)N2CCNCC2)cc1,Potency,[1],inactive
same,Potency,[2],inactive
same,Potency,[7],inactive
same,Potency,[5],7.76 µM (active)
same,Potency,[6],inactive
